According to the supplement of paper PMC8728848:
The entries come from a sample that favours the strongest signals as a whole.

Columns and labels:
Experiment in all cases: glycan array binding signal (z-score within array); higher = stronger binding
Settings in all cases: glycan notation: IUPAC condensed, linker removed
[1] = target: Fuc(a1-2)Gal(b1-3)GalNAc(a1-3)[Fuc(a1-2)]Gal(b1-4)Glc
Summary of the method: (§1)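 The binding signal is a Z-score computed within each array and averaged over linkers. Arrays of the same protein sequence at different concentrations or buffers were also averaged together. Data originate from 3228 arrays in the Consortium for Functional Glycomics database, kept only where the protein sequence was available.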

[2] = target: Fuc(a1-2)Gal(b1-3)GlcNAc(b1-3)[Fuc(a1-2)Gal(b1-3)GlcNAc(b1-6)]GalNAc
Summary of the method: as §1

[3] = target: Fuc(a1-2)Gal(b1-4)Fuc(a1-3)]GlcNAc(b1-2)Man(a1-3)[Fuc(a1-2)Gal(b1-4)[Fuc(a1-3)]GlcNAc(b1-2)Man(a1-6)]Man(b1-4)GlcNAc(b1-4)GlcNAc
Summary of the method: as §1

[4] = target: Fuc(a1-2)Gal(b1-4)GlcNAc(b1-2)Man(a1-3)[Fuc(a1-2)Gal(b1-4)GlcNAc(b1-2)Man(a1-6)]Man(b1-4)GlcNAc(b1-4)GlcNAc
Summary of the method: as §1

[5] = target: Fuc(a1-2)Gal(b1-4)GlcNAc(b1-2)Man(a1-3)[Fuc(a1-2)Gal(b1-4)GlcNAc(b1-2)Man(a1-6)]Man(b1-4)GlcNAc(b1-4)[Fuc(a1-6)]GlcNAc
Summary of the method: as §1

[6] = target: Fuc(a1-2)Gal(b1-4)GlcNAc(b1-3)Gal(b1-4)GlcNAc(b1-2)Man(a1-3)[Fuc(a1-2)Gal(b1-4)GlcNAc(b1-3)Gal(b1-4)GlcNAc(b1-2)Man(a1-6)]Man(b1-4)GlcNAc(b1-4)GlcNAc
Summary of the method: as §1

[7] = target: Fuc(a1-2)Gal(b1-4)GlcNAc(b1-6)GalNAc
Summary of the method: as §1

[8] = target: Fuc(a1-2)[Gal(a1-4)]Gal(b1-4)GlcNAc
Summary of the method: as §1

[9] = target: Fuc(a1-2)[GalNAc(a1-3)]Gal(b1-3)GlcNAc
Summary of the method: as §1

[10] = target: Fuc(a1-2)[GalNAc(a1-3)]Gal(b1-4)[Fuc(a1-3)]GlcNAc
Summary of the method: as §1

[11] = target: Fuc(a1-2)[GalNAc(a1-4)]Gal(b1-4)GlcNAc
Summary of the method: as §1

[12] = target: Fuc(b1-3)GlcNAc
Summary of the method: as §1

[13] = target: Gal(a1-3)Gal(b1-3)GlcNAc(b1-3)GalNAc
Summary of the method: as §1

[14] = target: Gal(a1-3)Gal(b1-4)Glc
Summary of the method: as §1

[15] = target: Gal(a1-3)GalNAc
Summary of the method: as §1

[16] = target: Gal(b1-3)GalNAc(b1-3)Gal
Summary of the method: as §1

[17] = target: Gal(b1-3)[Fuc(a1-4)]GlcNAc(b1-6)GalNAc
Summary of the method: as §1

[18] = target: Gal(b1-3)[GlcNAc(b1-6)]GalNAc
Summary of the method: as §1

[19] = target: Gal(b1-4)GlcNAc
Summary of the method: as §1

[20] = target: Gal(b1-4)GlcNAc(b1-2)Man(a1-3)[Gal(b1-4)GlcNAc(b1-2)Man(a1-6)][Gal(b1-4)GlcNAc(b1-4)]Man(b1-4)GlcNAc(b1-4)[Fuc(a1-6)]GlcNAc
Summary of the method: as §1

[21] = target: Gal(b1-4)GlcNAc(b1-3)Gal(b1-4)GlcNAc(b1-3)Gal(b1-4)GlcNAc(b1-2)Man(a1-3)[Gal(b1-4)GlcNAc(b1-3)Gal(b1-4)GlcNAc(b1-3)Gal(b1-4)GlcNAc(b1-2)Man(a1-6)]Man(b1-4)GlcNAc(b1-4)[Fuc(a1-6)]GlcNAc
Summary of the method: as §1

[22] = target: Gal(b1-4)GlcNAc(b1-3)Gal(b1-4)GlcNAc(b1-3)Gal(b1-4)GlcNAc(b1-3)Gal(b1-4)GlcNAc(b1-2)Man(a1-3)[Gal(b1-4)GlcNAc(b1-3)Gal(b1-4)GlcNAc(b1-3)Gal(b1-4)GlcNAc(b1-3)Gal(b1-4)GlcNAc(b1-2)Man(a1-6)]Man(b1-4)GlcNAc(b1-4)GlcNAc
Summary of the method: as §1

[23] = target: Gal(b1-4)GlcNAc(b1-3)Gal(b1-4)GlcNAc(b1-3)Gal(b1-4)GlcNAc(b1-3)Gal(b1-4)GlcNAc(b1-2)Man(a1-3)[Gal(b1-4)GlcNAc(b1-3)Gal(b1-4)GlcNAc(b1-3)Gal(b1-4)GlcNAc(b1-3)Gal(b1-4)GlcNAc(b1-2)Man(a1-6)]Man(b1-4)GlcNAc(b1-4)[Fuc(a1-6)]GlcNAc
Summary of the method: as §1

[24] = target: Gal(b1-4)GlcNAc(b1-3)Gal(b1-4)GlcNAc(b1-3)Gal(b1-4)GlcNAc(b1-3)Gal(b1-4)GlcNAc(b1-2)[Gal(b1-4)GlcNAc(b1-3)Gal(b1-4)GlcNAc(b1-3)Gal(b1-4)GlcNAc(b1-3)Gal(b1-4)GlcNAc(b1-6)]Man(a1-6)[Gal(b1-4)GlcNAc(b1-3)Gal(b1-4)GlcNAc(b1-3)Gal(b1-4)GlcNAc(b1-3)Gal(b1-4)GlcNAc(b1-2)Man(a1-3)]Man(b1-4)GlcNAc(b1-4)[Fuc(a1-6)]GlcNAc
Summary of the method: as §1

[25] = target: Gal(b1-4)GlcNAc(b1-3)Gal(b1-4)GlcNAc(b1-3)Gal(b1-4)GlcNAc(b1-3)Gal(b1-4)GlcNAc(b1-3)Gal(b1-4)GlcNAc(b1-2)Man(a1-3)[Gal(b1-4)GlcNAc(b1-3)Gal(b1-4)GlcNAc(b1-3)Gal(b1-4)GlcNAc(b1-3)Gal(b1-4)GlcNAc(b1-3)Gal(b1-4)GlcNAc(b1-2)Man(a1-6)]Man(b1-4)GlcNAc(b1-4)GlcNAc
Summary of the method: as §1

B1: DrGal3 (Danio rerio) (protein)
chain: MDLSDALDAPPQQNNQQAGGPVWPGQPANPVWPGQPANPTWPGQPNQPAWPGQPNQQWPGQPGQPTAPGWPGPAPQTGPYGAPGQAPQVLTVPLDFPLQNGAYNKMLITINGEVKPNAKQFTVNLRRGNDIAFHINPRFSEGGKPVIVRNSMIGNNWGREERELPSFPFVPGKPFEMKILITDTEYKVAVNKSHLLEFKHRVFELNQITGLSIYNDVTLSTVNVETLQ
glycan array binding signal (z-score) [1]: -0.254 | glycan array binding signal (z-score) [2]: -0.164 | glycan array binding signal (z-score) [3]: -0.125 | glycan array binding signal (z-score) [4]: -0.218 | glycan array binding signal (z-score) [5]: -0.209 | glycan array binding signal (z-score) [6]: 1.52 | glycan array binding signal (z-score) [7]: -0.25 | glycan array binding signal (z-score) [8]: -0.087 | glycan array binding signal (z-score) [9]: -0.212 | glycan array binding signal (z-score) [10]: -0.206 | glycan array binding signal (z-score) [11]: -0.233 | glycan array binding signal (z-score) [12]: -0.277 | glycan array binding signal (z-score) [13]: -0.287 | glycan array binding signal (z-score) [14]: -0.233 | glycan array binding signal (z-score) [15]: -0.007 | glycan array binding signal (z-score) [16]: -0.183 | glycan array binding signal (z-score) [17]: -0.208 | glycan array binding signal (z-score) [18]: -0.231 | glycan array binding signal (z-score) [19]: -0.237 | glycan array binding signal (z-score) [20]: -0.247 | glycan array binding signal (z-score) [21]: 4.37 | glycan array binding signal (z-score) [22]: 4.2 | glycan array binding signal (z-score) [23]: 5.59 | glycan array binding signal (z-score) [24]: 4.6 | glycan array binding signal (z-score) [25]: 6.65
